# Source: PubChem BioAssay (NCATS)
# Results filed as inconclusive are left out. Activity calls are given as the source filed them. The call rests on the fitted dose curve; in most records, active means well fitted cell-killing curve with a large enough effect; inconclusive means small, poorly fitted or top-dose-only effect, or effect the other way; inactive means no such curve, though single readings can be large or run the other way.
# Experiment: Quantitative High-Throughput drug screen in 47 multiple myeloma cell lines against the NCATS MIPE library collection: AMO1_DSMZ cell viability assay (AID 1918927; further: nearly all actives have a fitted effect of over 30% in size)
# Conditions: AMO1 myeloma cells viability, CellTiter-Glo ATP luminescence, 48 h; series mostly up to 45.8 µM; viability, % of DMSO: at the top concentration
# Description: PI: Beverly A. Mock Ph.D.
# Laboratory of Cancer Biology and Genetics,
# Center for Cancer Research, National Cancer Institute,
# National Institute of Health, Bethesda, Maryland
# Drug resistance and disease progression are common in multiple myeloma (MM) patients, underscoring the need for new therapeutic combinations. […] We hypothesized that effective combinations would reduce MYC expression and enhance p16 activity. […] These preclinical data identify potentially useful drug combinations for evaluation in drug-resistant MM and reveal potential mechanisms of combined drug sensitivity.
# Described herein is the primary MIPE qHTS used to cherrypick compounds. Validated compounds were then further tested for potential synergistic activiy.
# [1] Peat TJ, Gaikwad SM, Dubois W, Gyabaah-Kessie N, Zhang S, Gorjifard S, Phyo Z, Andres M, Hughitt VK, Simpson RM, Miller MA, Girvin AT, Taylor A, Williams D, D'Antonio N, Zhang Y, Rajagopalan A, Flietner E, Wilson K, Zhang X, Shinn P, Klumpp-Thomas C, McKnight C, Itkin Z, Chen L, Kazandijian D, Zhang J, Michalowski AM, Simmons JK, Keats J, Thomas CJ, Mock BA. Drug combinations identified by high-throughput screening promote cell cycle transition and upregulate Smad pathways in myeloma. Cancer Lett. 2023 Aug 1;568:216284. doi: 10.1016/j.canlet.2023.216284. Epub 2023 Jun 24. PMID: 37356470; PMCID: PMC10408729.
# SEQUENCE No. (e.g., 1, 2, 3, etc.); […] (e.g., Cells, Incubation, Reagent, etc.); VALUE and DESCRIPTION.
# 1; Cells; 5 uL; white, solid bottom 1536-well Greiner assay plate.
# 2; Compounds; 23 nL; Kalypsis pin tool (Wako USA) equipped with a 1536-well pin head to transfer to the assay plates.
# 3; Incubation; 48 hours; 37C incubation.
# 4; Reagent;5uL; CellTiter Glo (Promega).
# 5; Detector; 425V; Luminescence; Viewlux PerkinElmer.
# NOTES (numbers refer to Sequence numbers above)
# 1. The cell-based screening methods employed in this study were like those previously published. Briefly, the corresponding myeloma cell lines were screened in 1,536-well plates with 500 cells, 5-uL per well for inhibition of cell viability (assessed by measuring ATP levels with CellTiterGlo).
# 2. NCATS MIPE 4.0 library of approved and investigational drugs were added using the Kalypsis pin tool. Wells treated with DMSO only for 100% viability and media only wells for 0% viability were used as controls.
# 3. The assay plates were covered and incubated for 48 hours in a 37C, 5% CO2 incubator with controlled humidity.
# 4. After 48 hours, CellTilter-GloTM luminescent substrate mix (Promega) reagent was added to the assay plate and plates we incubated for 5 min at room temperature.
# 5. Signal was measured as median relative luminescence units on a ViewLux (PerkinElmer) multiplate reader.
# [1] Heske CM, Davis MI, Baumgart JT, Wilson K, Gormally MV, Chen L, Zhang X, Ceribelli M, Duveau DY, Guha R, Ferrer M, Arnaldez FI, Ji J, Tran HL, Zhang Y, Mendoza A, Helman LJ, Thomas CJ. Matrix Screen Identifies Synergistic Combination of PARP Inhibitors and Nicotinamide Phosphoribosyltransferase (NAMPT) Inhibitors in Ewing Sarcoma. Clin Cancer Res. 2017 Dec 1;23(23):7301-7311. doi: 10.1158/1078-0432.CCR-17-1121. Epub 2017 Sep 12. PMID: 28899971; PMCID: PMC6636827.
# Potency means the concentration at half of the fitted maximal effect.
Compound,Potency,"viability, % of DMSO"
COc1cccc2nc(-c3cccs3)nc(NN3C(=O)C=C(C)C3=O)c12,93.5 nM (active),
Cc1ccc(C(=O)Nc2cccc(C(F)(F)F)c2)cc1-c1ccc2nc(NCCN3CCOCC3)ncc2c1,3720 nM (active),
CNC(=O)c1cc(Oc2ccc(NC(=O)Nc3cc(C(C)(C)C)nn3-c3ccc4ncccc4c3)c(F)c2)ccn1,7430 nM (active),
Cc1cn2cc(C(=O)N(C)CCO)cc(N[C@@H]3CCOc4cccc(C)c43)c2n1,,98.9% (inactive)
COc1cc(-c2nn(C3CCC(N4CCN(C(C)=O)CC4)CC3)c3ncnc(N)c23)ccc1NC(=O)c1cc2ccccc2n1C (stereo not given),590 nM (active),
CCCNC(=O)Nc1ccc(Oc2ncnc3cc(OC)c(OC)cc23)cc1Cl,,111% (inactive)
COc1cc(C(C)C)c2c(c1)S(=O)(=O)N(COc1cc(=O)n3cccc(OCCN4CCCCC4)c3n1)C2=O,13200 nM (active),
COC(=O)Nc1ccc(-c2nc(N3CCOCC3)c3cnn(C4CCN(Cc5cccnc5)CC4)c3n2)cc1,,119% (inactive)
Cc1nc(Nc2n[nH]c3c2CN(C(=O)N[C@H](CN(C)C)c2ccccc2)C3(C)C)c2sccc2n1,74.3 nM (active),
CC[C@@]1(O)C(=O)OCc2c1cc1n(c2=O)Cc2cc3cc(O)ccc3nc2-1,74.3 nM (active),
CC1(C)CC(=O)c2c(C(F)(F)F)nn(-c3ccc(C(N)=O)c(NC4CCC(OC(=O)CN)CC4)c3)c2C1 (stereo not given),148 nM (active),
CC[C@H]1CN2CCc3cc(OC)c(OC)cc3[C@H]2C[C@@H]1C[C@@H]1NCCc2cc(OC)c(OC)cc21,235 nM (active),
C1=CCOCc2cc(ccc2OCCN2CCCC2)Nc2nccc(n2)-c2cccc(c2)OCC1,3320 nM (active),
O=C(O)[C@H](Cc1c[nH]c2ccccc12)N1C(=O)c2ccccc2C1=O,,106% [at 92.2 µM] (inactive)
C[C@@H]1COC(Nc2ccc3ncnc(Nc4ccc(OCc5nccs5)c(Cl)c4)c3c2)=N1,4690 nM (active),
O=C(Cc1ccc(-c2ccc(OCCN3CCOCC3)cc2)cn1)NCc1ccccc1,13.2 nM (active),
CN1CCN(Cc2ccc(NC(=O)Nc3ccc(Oc4cc(NC(=O)C5CC5)ncn4)cc3)cc2C(F)(F)F)CC1,,127% (inactive)
Nc1ccccc1NC(=O)c1ccc(CNc2nccc(-c3cccnc3)n2)cc1,590 nM (active),
COc1ccc2c(c1)CC[C@@H](CN(C)CC(=O)O)[C@H]2c1ccccc1,590 nM (active),
CC(C)c1noc(N2CCC(COc3ccc(-c4ccc(S(C)(=O)=O)cc4)nc3)CC2)n1,,107% (inactive)

Compound,Potency,"viability, % of DMSO"
Clc1cccc(-c2nnnn2Cc2cccnc2)c1Cl,,98.9% (inactive)
CCC1=C[C@@H]2CN(C1)Cc1c([nH]c3ccccc13)[C@@](C(=O)OC)(c1cc3c(cc1OC)N(C)[C@@H]1[C@@](O)(C(=O)OC)[C@H](OC(C)=O)[C@]4(CC)C=CCN5CC[C@]31[C@@H]54)C2,52.6 nM (active),
Cc1cc(N2CCOCC2)cc2[nH]c(-c3c(NC[C@@H](O)c4cccc(Cl)c4)cc[nH]c3=O)nc12,526 nM (active),
CCCCN1CCC(CNC(=O)c2c3n(c4ccccc24)CCCO3)CC1,13200 nM (active),
CC(C)c1ccc(Cn2ccc3c4c(N)nc(NC5CC5)nc4ccc32)cc1,935 nM (active),
O=C(Nc1cc(C(F)(F)F)cc(C(F)(F)F)c1)c1cc(Cl)ccc1O,235 nM (active),
C=CCn1c(=O)c2cnc(Nc3ccc(N4CCN(C)CC4)cc3)nc2n1-c1cccc(C(C)(C)O)n1,590 nM (active),
Fc1cc(-c2cccc3ncc(-c4cnn(C5CCNCC5)c4)nc23)cc(F)c1CN1CCOCC1,8330 nM (active),
Cn1cc(-c2[nH]c3cc(NC(=O)[C@H](N)C4CCCCC4)cc4c3c2C=NNC4=O)cn1,2960 nM (active),
O=c1c2ccccc2nc2n1CCc1c-2[nH]c2ccccc12,,88.4% (inactive)
COC(=O)[C@]12CCC(C)(C)C[C@@H]1[C@@H]1C(=O)C=C3[C@@]4(C)C=C(C#N)C(=O)C(C)(C)[C@@H]4CC[C@@]3(C)[C@]1(C)CC2,469 nM (active),
CN1CC[C@@H](c2c(O)cc(O)c3c(=O)cc(-c4ccccc4Cl)oc23)[C@@H](O)C1,26.4 nM (active),
Nc1nc(Nc2ccc(S(N)(=O)=O)cc2)nn1C(=O)c1c(F)cccc1F,2090 nM (active),
COc1ccc(F)c(F)c1C(=O)c1cnc(NC2CCN(S(C)(=O)=O)CC2)nc1N,833 nM (active),
CNC(=O)c1ccccc1Nc1nc(Nc2ccc(N3CCOCC3)cc2OC)ncc1Cl,418 nM (active),
COc1ccc(OC)c(-c2nnc3ccc(-c4ccc(OC)c(O[C@@H]5CCOC5)c4)nn23)c1,26400 nM (active),
COc1cccc(Nc2c(C(N)=O)cnc3c(C)cc(S(=O)(=O)c4cccc(C(=O)N(C)C)c4)cc23)c1,12900 nM (active),
Nc1ccc(S(=O)(=O)Nc2ncccn2)cc1,,128% (inactive)
CC(C)(C)OC(=O)Nc1ccc(-c2cc(C(=O)NCCCCCCC(=O)NO)no2)cc1,590 nM (active),
CC(C)c1ccccc1Cc1cc(C(=O)Nc2ccc(S(=O)(=O)c3ccccc3C(C)(C)C)cc2)c(O)c(O)c1O,,117% (inactive)
